An excerpt weighted towards active compounds, which were near 3% of everything screened.
TexasRed fluor: Total Fluorescence Counterscreen for Inhibitors of the Interaction of Thyroid Hormone Receptor and Steroid Receptor Coregulator 2; Potency, µM (highest dose often 106 µM), for inactives: at the top dose fluorescence change, negative = quenching; actives 0.29% (n = 280,000); TRb/SRC2 Texas Red total fluorescence interference; active = well fitted curve in either direction with a large enough effect; inconclusive = small, poorly fitted or top-dose-only effect
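Human TRβ ligand-binding domain (0.6 uM) and Texas Red SRC2 peptide (20 nM) in Tris buffer with 1 uM T3 and 5% DMSO were incubated with pinned compound for 5 hr at ambient temperature. Total fluorescence was computed as S + 2P (555/632 nm).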
TRb-SRC2 inh: qHTS for Inhibitors of the Interaction of Thyroid Hormone Receptor and Steroid Receptor Coregulator 2; actives 0.065% (n = 280,000); TRbeta-SRC2 peptide binding, fluorescence polarization; receptor liganded with 1 µM T3; Thyroid hormone receptor beta (Homo sapiens), P10828; Potency, µM (series often up to 106 µM), for inactives: at the highest dose activity change, negative = inhibition, most hits filed as inhibitors;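 note: plate controls were bound peptide for no effect and peptide without receptor for full effect; nearly all actives have a fitted effect of over 50% in size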
Target sequence (P10828 whole entry, looked up): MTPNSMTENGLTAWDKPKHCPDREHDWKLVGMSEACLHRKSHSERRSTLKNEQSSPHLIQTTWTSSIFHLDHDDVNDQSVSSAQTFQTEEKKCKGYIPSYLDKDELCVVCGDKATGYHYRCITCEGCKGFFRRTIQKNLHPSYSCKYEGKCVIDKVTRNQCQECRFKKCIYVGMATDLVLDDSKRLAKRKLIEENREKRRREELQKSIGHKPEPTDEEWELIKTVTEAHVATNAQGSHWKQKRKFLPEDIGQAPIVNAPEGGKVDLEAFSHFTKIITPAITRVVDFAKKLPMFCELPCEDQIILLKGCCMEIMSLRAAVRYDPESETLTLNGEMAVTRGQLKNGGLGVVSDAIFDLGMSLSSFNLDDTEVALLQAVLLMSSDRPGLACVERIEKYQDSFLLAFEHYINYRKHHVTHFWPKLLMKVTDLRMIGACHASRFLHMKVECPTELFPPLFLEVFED
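Fluorescence polarization of 20 nM Texas Red SRC2 peptide with 0.6 uM human TRb ligand-binding domain, in Tris buffer with 1uM T3 and 5% DMSO. Incubated 5 hr ambient; normalized to unbound and bound controls.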
Tau ThT inhib: qHTS for Inhibitors of Tau Fibril Formation, Thioflavin T Binding. Microtubule-associated protein tau (Homo sapiens), P10636. recombinant tau K18 P301L, heparin-induced fibrillization, ThT fluorescence. Potency, µM (series often up to 57.4 µM), for the others: at the highest dose activity, negative = inhibition, usual class: inhibitors. actives 2.1% (n = 270,000); note: nearly all actives have a fitted effect of over 55% in size
Target sequence (P10636 561-689 P618L limits assumed): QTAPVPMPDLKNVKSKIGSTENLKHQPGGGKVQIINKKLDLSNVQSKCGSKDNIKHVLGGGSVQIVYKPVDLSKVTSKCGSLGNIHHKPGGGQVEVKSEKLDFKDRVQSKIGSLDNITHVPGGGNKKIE
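Recombinant human tau K18 fragment […] carrying P301L, 15 uM unlabeled plus 0.24 uM Alexa 594-labeled, was fibrillized with 20 uM heparin in 100 mM sodium acetate pH 7 for 6 hr at 37 C; 30 uM ThT fluorescence read after 1 hr.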
Tau fluor counter: Counterscreen qHTS for Inhibitors of Tau Fibril Formation, Fluorescence Polarization | tau K18 P301L (four-repeat tau fragment) Alexa594 fluorescence, heparin fibrillization | Potency, µM (series often up to 57.7 µM), inactives show at the highest dose activity change, negative = decrease | actives 0.93% (n = 280,000); note: nearly all actives have a fitted effect of over 55% in size
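Human K18 P301L tau (15 uM unlabeled plus 0.24 uM Alexa 594-labeled, final) in 100 mM sodium acetate pH 7 was mixed with compound and 20 uM heparin and incubated 6 hr at 37 C.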
Tau FP inhib: qHTS for Inhibitors of Tau Fibril Formation, Fluorescence Polarization | Microtubule-associated protein tau (Homo sapiens), P10636 | K18 P301L tau heparin fibrillization, Alexa594 FP, 6 h | Potency, µM (highest dose often 57.7 µM), for inactives: at the top dose activity, negative = inhibition, actives largely listed as inhibitors | actives 0.39% (n = 280,000) | AID 1468, 2008; note: nearly all actives have a fitted effect of over 55% in size
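Quantitative HTS format: compounds meet 15 uM recombinant K18 P301L tau and Alexa 594-tau tracer in 100 mM sodium acetate pH 7; 20 uM heparin triggers fibrillization at 37 C over 6 hr; FP gives the signal.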
An asterisk follows results filed as active; ? = inconclusive; nt = no result shown; ! = not active in a repeat; [ ] = dose if it differs, or a comment. Unless noted, calls come from the whole dose curve; as a rule, active = well fitted curve in the direction sought with a large enough effect; inconclusive = small, poorly fitted or top-dose-only effect, or another doubt; inactive = no such curve, though single readings can be large; an effect the other way counts as inactive or inconclusive. Unless noted, % is set by controls: 0 for no effect and ±100 for the full control effect; potency is the fitted concentration of half-maximal effect.

SMILES	TexasRed fluor	TRb-SRC2 inh	Tau ThT inhib	Tau fluor counter	Tau FP inhib
CCCCCn1cc2c(c1-c1ccc(Br)cc1)c(=O)n(C)c(=O)n2C	-1%	-2%	?	-19%	-10%
CC(C)c1ccc(NC(=O)C2CCCN(S(=O)(=O)c3ccc4[nH]c(=O)ccc4c3)C2)cc1 (configuration not stated)	1%	-7%	6%	-9%	-17%
CC(=O)Nc1ccc(S(=O)(=O)NC2=C(N3CCN(c4ccc(F)cc4)CC3)C(=O)c3ccccc3C2=O)cc1	-5%	-21%	5.6µM*	13µM*[quencher]	?
C=C(C[C@]1(C(=O)OC)CC2(CC=C(C)C)C(=O)C(C(=O)CC(C)C)=C(O)C(CC=C(C)C)(C1)C2=O)C(=O)OC (some centres not stated)	-1%	5%	-5%	2%	9%
Cc1ccc(/C=C/C(=O)c2ccc(N3CCOCC3)cc2)s1	-15%	-2%	7.1µM*	?	-1%
COc1ccc(S(=O)(=O)Nc2cc(Sc3ncn[nH]3)c(O)c3ccccc23)cc1	-20%	?	7.1µM*	?	16µM*
Cc1ccc(NC(=O)Cn2c(=O)n(Cc3nc(-c4ccccc4)no3)c(=O)c3cc4c(cc32)OCO4)cc1C	0%	-1%	9%	-17%	?
O=C1C(=Cc2ccco2)C(=O)c2ccccc21	-12%	-1%	13µM*	?	?
CC1=CC(C)(C)n2c(O)c(N=N)c3c(C)c(C)cc1c32	-3%	13%	25µM*	?	-15%
COc1cccc(CNC(=O)c2ccc3nc(CCc4ccccc4)oc3c2)c1OC	-23%	10%	-14%	-1%	-3%
COc1ccc(OC2C=CC(c3ccccc3)OC2CO)c(C(C)=O)c1 (configuration not stated)	-3%[11.2 µM]	-7%[11.2 µM]	-14%[11.5 µM]	-12%[11.6 µM]	-12%[11.6 µM]
Cc1ccccc1N=Nc1ccc(O)c2ncccc12	0%	-7%	?	-17%	8%
Nc1nonc1N/N=C/c1c(O)ccc2ccccc12	-4%	0%	?	10µM*[quencher]	5%
Cc1ccccc1CSc1cn(CCNC(=O)c2cccs2)c2ccccc12	?	5%	?	7.9µM*[quencher]	-17%
COc1cc(/C=C(\C#N)c2nc3ccccc3[nH]2)cc(Br)c1OCc1ccccc1	-6%	-23%	?	13µM*[quencher]	?
COc1ccc(OC)c(Nc2nc(-c3sc(NC(=O)c4ccccc4)nc3C)cs2)c1	-1%	-18%	?	?	3%
C[C@@H]1CC2[C@@H]3C[C@H](F)C4=CC(=O)C(Cl)=C[C@]4(C)[C@@]3(F)[C@H](O)C[C@]2(C)[C@@]1(O)C(=O)CO (some centres not stated)	2%	-4%	nt	nt	nt
Cc1ccc(C2CC(=O)N3CN(c4ccc(Br)cc4)CSC3=C2C#N)o1 (configuration not stated)	0%	8%	?	-4%	?
O=C1c2cccc3cccc(c23)C(=O)N1OS(=O)(=O)c1ccc(Cl)cc1	0%	-1%	-7%	-9%	-12%
CCc1ccccc1NC(=O)c1ccc2c(O)c(S(=O)(=O)c3ccccc3)c(=O)[nH]c2c1	-1%	1%	-6%	-8%	-4%
CCOC(=O)N1CCN(c2c(NCCc3ccccc3)c(=O)c2=O)CC1	1%	2%	-14%	1%	7%
N=C1/C(=C\c2coc3ccccc3c2=O)C(=O)N=C2SC=CN12	-6%	0%	?	-28%	-4%
CC(=O)Nc1ccc(OS(=O)(=O)c2ccc(C(C)(C)C)cc2)cc1	-2%	-5%	-8%	?	?
COc1cc(NS(=O)(=O)c2ccc3[nH]c4c(c3c2)CCCC4)cc(OC)c1OC	20µM*[quencher]	-15%	-13%	?	18%
O=C(/C=C/c1cccc([N+](=O)[O-])c1)NC(=S)Nc1ccccc1C(=O)O	-3%	-7%	18µM*	-29%	?
SMILES	TexasRed fluor	TRb-SRC2 inh	Tau ThT inhib	Tau fluor counter	Tau FP inhib
CCCN(CCC)S(=O)(=O)c1ccc(NC(=O)c2cc(C(=O)OC)cc([N+](=O)[O-])c2)cc1	0%	-5%	-3%	8.9µM*[quencher]	13%
C#CCCCO/N=C1/[C@H]2O[C@@H]2[C@@H](O)[C@H]2[C@H]1CCn1c(=O)n(Cc3cc4c(cc3Cl)OCO4)c(=O)n12	-2%[11.2 µM]	0%[11.2 µM]	-10%[11.5 µM]	-14%[11.6 µM]	-3%[11.6 µM]
COc1cc(/C=C/c2ccc3c([N+](=O)[O-])cccc3n2)ccc1OCC(=O)O	-11%	0%	3.2µM*	-16%	-1%
CCOc1cc(/C=N/Nc2nc(-c3cccc(S(=O)(=O)N4CCCC4)c3)cs2)ccc1O	-2%	7%	?	10µM*[quencher]	14%
COc1cc(C(Nc2ccccn2)c2ccc3ccc(C)nc3c2O)cc(OC)c1O (configuration not stated)	0%	-4%	16µM*	?	?
Nc1nc(-c2ccccc2)c(-c2ccccc2)s1	-1%	-1%	-4%	?	12%
CCOc1ccc(Cn2c(CNS(=O)(=O)c3ccc([N+](=O)[O-])cc3)nc3cccnc32)cc1	-1%	-2%	-4%	-24%	2%
CN(C1=C(NC(=O)c2ccccc2)C(=O)c2ccccc2C1=O)C1CCS(=O)(=O)C1 (configuration not stated)	0%	2%	14µM*	-27%	?
ClC(Cl)(c1nnnn1-c1ccccc1)c1nnnn1-c1ccccc1	-3%	-1%	11µM*	-14%	32µM*
C=C1CCN(C(CC(C)C)C(=O)O)S(=O)(=O)c2ccccc21 (configuration not stated)	0%	4%	nt	nt	nt
O=C(CSc1nnc(-c2ccco2)c(-c2ccco2)n1)Nc1ccccc1	45µM*[quencher]	-6%	7.9µM*	?	?
COc1ccccc1N=Cc1c(C)[nH]n(-c2ccc(C)cc2C)c1=O	3%	4%	-17%	7%[2.34 µM]	-3%[2.34 µM]
O=C(/C=C/c1cccc([N+](=O)[O-])c1)NC(=S)Nc1cccc(NC(=O)c2ccccc2Cl)c1	-3%	-5%	?	?	-2%
Cc1noc2ncnc(NCc3ccc(Cl)cc3)c12	1%	2%	3%	-4%	-6%
COc1cccc2c1CCCC2CCCN1CCN(C2CCCCC2)CC1 (configuration not stated)	-2%	5%	nt	nt	nt
COc1cccc(NS(=O)(=O)c2ccc3[nH]cc(C(=O)NCCc4ccc(C)cc4)c(=O)c3c2)c1	?	-18%	8%	?	?
COc1ccc(-c2[nH]c(-c3cccc(OC)c3)nc2SCC(=O)NCc2ccco2)cc1	-5%	7%	?	14µM*[quencher]	?
